Screening results from PubChem.
Only a selection was taken, and hits are over-represented in it overall.
Pyk2 oligo antag: antagonists of human Pyk2 oligomerization; Q14289; Q293 cells, Pyk2 FERM NanoBiT luminescence; hits give low values; z-score (the deposit names both 25 µM and 10 µM); 0.83% of 99,000 active; AID 1347419;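 active means Z-score of -3 or lower, scaled per plate to the spread of control and sample wells; inactive means z-score above -3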;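 further: negative z-score means lost luminescence so less FERM oligomerization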
D1 allo mod: allosteric modulators of human D1 dopamine receptor. P21728. HEK293 D1, CRE-luciferase, dopamine EC30 potentiation; actives deviate in either direction. B-score at 10 µM. 5.9% of 58,000 active;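 active means luminescence count or its row- and column-corrected plate score outside the 99.7% band of the plate's sample wells, on either side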
Mac1 fbg enh: enhancers of human CD11b/CD18 binding to fibrinogen. activation, % at 10 µM. K562 CD11b/CD18 adhesion to fibrinogen, ATPlite luminescence. 0.07% of 93,000 active;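 active means 10 µM primary screen giving 50% or more activity, confirmed by 40% or more on retest at that dose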
Target sequence (P05107 whole entry, looked up, other chains not shown): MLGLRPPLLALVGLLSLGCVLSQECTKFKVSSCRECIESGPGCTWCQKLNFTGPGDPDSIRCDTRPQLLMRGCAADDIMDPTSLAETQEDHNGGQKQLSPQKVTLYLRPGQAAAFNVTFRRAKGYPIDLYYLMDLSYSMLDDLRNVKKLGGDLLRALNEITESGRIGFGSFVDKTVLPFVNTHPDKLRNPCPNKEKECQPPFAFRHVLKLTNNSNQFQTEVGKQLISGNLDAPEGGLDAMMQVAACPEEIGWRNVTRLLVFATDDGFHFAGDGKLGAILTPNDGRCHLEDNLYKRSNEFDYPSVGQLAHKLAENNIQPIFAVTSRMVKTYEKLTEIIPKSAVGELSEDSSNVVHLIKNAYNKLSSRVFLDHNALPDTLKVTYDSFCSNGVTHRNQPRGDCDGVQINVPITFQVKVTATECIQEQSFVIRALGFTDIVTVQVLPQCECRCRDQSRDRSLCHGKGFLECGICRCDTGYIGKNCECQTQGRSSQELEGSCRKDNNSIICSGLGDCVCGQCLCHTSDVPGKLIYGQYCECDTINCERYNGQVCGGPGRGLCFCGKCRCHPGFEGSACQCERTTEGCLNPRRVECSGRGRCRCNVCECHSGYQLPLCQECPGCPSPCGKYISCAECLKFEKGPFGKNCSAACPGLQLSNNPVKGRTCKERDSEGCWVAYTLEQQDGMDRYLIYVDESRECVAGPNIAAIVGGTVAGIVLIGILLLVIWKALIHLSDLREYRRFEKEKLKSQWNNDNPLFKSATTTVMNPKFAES
CD11b adhes inh: blocks human CD11b/CD18 adhesion to fibrinogen. 0.54% of 93,000 active. K562 CD11b/CD18 adhesion to fibrinogen, ATPlite luminescence; Mn2+ added to activate the integrin. inhibition, % at 10 µM. AID 1497;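 active means primary inhibition of 50% or more at 10 µM, then 40% or more on retest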
DAT uptake mod: changed human dopamine transporter uptake under cocaine IC80. Q01959. LLC-PK1 hDAT cells, [14C]-dopamine uptake with cocaine IC80; actives deviate in either direction. B-score at 10 µM. 1.3% of 110,000 active. AID 449768;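 active means Z score or B-score, a plate-position-corrected score, falls beyond the plate's 99.7% confidence bounds, in either direction; inactive means both scores lie inside the 99.7% bounds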;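 further: scored against the spread of the other compound wells on the same plate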
FAK blocker: inhibitors of human focal adhesion kinase | Q05397 | biochemical FAK kinase activity assay | inhibition, %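 (tested at 7 µM)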 | 0.84% of 97,000 active | AID 727; in the data active means inhibition above about 19%;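 further: 0% = DMSO and 100% = reference compound high control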
Numbers without * were called inactive; x = not tested or not shown.

SMILES	Pyk2 oligo antag	D1 allo mod	Mac1 fbg enh	CD11b adhes inh	DAT uptake mod	FAK blocker
Cc1ccccc1S(=O)(=O)Cc1ccc(C(=O)NCc2cccs2)o1	1.1	x	-5	-2	-8.4*	1
COc1ccc(N2C(C(C)=O)=NN(c3ccccc3)C2c2cccs2)cc1 (configuration not stated)	-2.3	x	3	-14	1.4*	1
Cc1nc(Nc2ccc3c(c2)OCO3)c2oc3ccccc3c2n1	-1.1	x	-4	3	0.083	-3
CCS(=O)(=O)c1ccc2c(c1)N(S(C)(=O)=O)CC(C(=O)NC1CC1)O2 (configuration not stated)	0.25	x	x	x	-1.1	-8
C/C=C(\C)CN1CCc2cc(OC)c(OC)cc2C1	-0.83	-1.1	3	-11	-0.049	-1
O=C1CCN(C(=O)c2ccccc2)C2CCCCC12 (configuration not stated)	0.77	0.33	0	-10	0.22	x
CCOc1ccc(NC(=O)CSc2nnc(-c3ccccn3)n2N)cc1	-0.12	-0.8	-1	4	-0.28	2
Cc1cccc(N2CCN(C(=O)c3c(C)nn(Cc4ccccc4Cl)c3C)CC2)c1C	0.24	x	-4	52*	-0.22	2
CCOC(=O)c1c(C)[nH]c(C)c1C(=O)COC(=O)c1cc2ccccc2cc1O	x	x	-4	62*	x	x
CCCn1c(N2CCN(CC(=O)c3c[nH]c4ccccc34)CC2)nc2c1c(=O)[nH]c(=O)n2C	-0.51	-0.66	0	4	1.6	-1
CCCCNC(=O)C1c2ccccc2C(=O)N(c2ccc(OC)cc2)C1c1ccc(OC)cc1 (configuration not stated)	-1.1	x	1	-12	-7.8*	-2
CCC1=C[C@H]2CN(C1)Cc1c([nH]c3ccccc13)[C@@](C(=O)OC)(c1cc3c(cc1OC)N(C)[C@H]1[C@@](O)(C(=O)OC)[C@H](OC(C)=O)[C@]4(CC)C=CCN5CC[C@]31[C@@H]54)C2	x	x	x	x	-1.1	x
CCCCNc1nc(-c2ccccc2)nc(-n2ccnc2)n1	-0.15	x	5	-8	0.96	-1
COc1cc(C2CC(=O)Nc3ccccc3S2)cc(OC)c1OC (configuration not stated)	-0.35	-1.8	-1	-19	-1.4	x
O=C(c1ccco1)N1CCN(C2CCCC2)CC1	0.61	-0.094	1	-4	x	x
COCCn1nnnc1C(c1ccccc1OC)N1CCN(c2ccccc2F)CC1 (configuration not stated)	-2.8	1.1	-1	7	-0.65	9
CC(C)C(=O)N1CCN(c2ccc(NC(=O)c3ccc4c(c3)OCCO4)cc2Cl)CC1	-3.6*	x	-4	-4	0.29	-1
N#Cc1c2n(c3c(=O)[nH]cnc13)CCCC2	2.2	0.32	-2	2	0.67	4
COc1ccc2c(c1)C1(Nc3ccccc3-c3nc4ccccc4n31)C(=O)N2C (configuration not stated)	-3.1*	0.048	x	x	0.53	1
COc1ccc(CNC(=O)COC(=O)c2cnccn2)cc1	0.37	x	0	-6	0.57	-1
COc1ccc(C(O)(C(=O)NNc2ccc(C)cc2)c2cccs2)cc1 (configuration not stated)	-0.25	x	1	-1	-7.9*	0
COc1cc(/C=C(/NC(=O)c2ccccc2)C(=O)Nc2ccc(O)cc2)c([N+](=O)[O-])cc1OC	x	x	0	-5	x	x
CCOCCCNC(=O)C(c1ccc(Cl)cc1)N1CCC2(CC1)OCCO2 (configuration not stated)	0.48	0.35	-5	0	-8.5*	1
Cc1cc(SCC(=O)N(C)CC(=O)Nc2ccc(F)cc2)nc2ccccc12	x	x	0	13	x	x
CCc1nnc(NC(=O)C2Cc3ccccc3CN2S(=O)(=O)c2cccs2)s1 (configuration not stated)	-1.7	-0.2	25	-6	0.81	11
SMILES	Pyk2 oligo antag	D1 allo mod	Mac1 fbg enh	CD11b adhes inh	DAT uptake mod	FAK blocker
COc1ccccc1-n1c(=O)oc2ccc(Cl)cc2c1=O	-0.37	-2.3*	-12	96*	-0.75	-1
FC(F)Sc1ccc(NC(=S)NC2CCCCC2)cc1	-1.1	x	-9	49	-0.67	0
CCCn1c(=O)n(C)c(=O)c2c3oc(=O)c(NC(=O)c4ccc(F)cc4)cc3[nH]c21	x	0.018	x	x	x	x
CN(C)c1ccc(-c2nc3ccccc3n2C)cc1	1.5	-5.1*	-8	78*	2	-5
O=C(N/N=C/c1cccc([N+](=O)[O-])c1)c1cc2ccccc2o1	x	x	46	-20	x	x
CCOC(=O)c1cc(C(C)(C)C)oc1CNC(=O)c1c(C)oc2c1CCCC2	-0.52	x	x	x	-0.8	0
CCOC(=O)C1=C(C)N(CCCC(=O)O)C(=O)NC1C(CC)CC (configuration not stated)	x	x	x	x	-0.099	x
C/C(=N\NC(=O)C(C)n1nc(C)c([N+](=O)[O-])c1C)c1ccccc1O (configuration not stated)	-0.03	x	x	x	x	x
CCn1c(SCC(=O)NCc2ccco2)nnc1-c1c[nH]c2ccccc12	0.06	x	-1	-7	0.23	0
CCOc1ccc(N2C(=O)CC(N3CCC(NC(=O)Nc4ccccc4)CC3)C2=O)cc1 (configuration not stated)	0.26	-0.063	-6	-11	-2*	1
CCc1nnc(NC(=O)C2Cc3ccccc3CN2S(=O)(=O)c2ccc(C)cc2)s1 (configuration not stated)	-3*	x	x	x	0.49	5
COC(=O)Nc1ccc(S(=O)(=O)N2c3ccccc3CCC2C)cc1 (configuration not stated)	-3.2*	-1.5	0	6	-0.086	x
Cc1ccccc1NC(=O)C(=O)NCc1ccccn1	0.24	x	2	-49	-1.6	3
Clc1ccc(CCNc2ncnc3nc[nH]c23)cc1	x	-5.3*	-9	60*	-0.46	12
CCOc1ccccc1CN1C(=O)c2ccccc2C1C(=O)NC(C)CC (configuration not stated)	1.4	x	4	-1	0.75	-4
Cc1ccc(NC(=O)CS(=O)CC(=O)Nc2ccc3c(c2)OCO3)cc1Cl (configuration not stated)	1.2	x	41	-14	-7.6*	16
COc1ccc(C(=O)Nc2cc(OC)cc(OC)c2)cc1	-0.31	-1.7	x	x	1.7*	-4
CCOc1cc(C(=S)N2CCOCC2)ccc1OS(=O)(=O)c1ccc(NC(C)=O)cc1	0.22	x	-10	88*	-0.29	-2
CC(=O)Nc1cccc(-c2csc(Nc3cc(C)ccn3)n2)c1	-1	x	7	27	3.1*	3
COc1cc(-c2c(C#N)c(=O)[nH]c3c2c(C)nn3-c2ccccc2)ccc1O	-3.3*	-0.049	2	5	-0.14	-3
CC(=O)Cc1nsc(NC(=O)c2cn(-c3ccccc3)nc2-c2ccc(Br)cc2)n1	-0.33	x	-2	-8	0.17	0
CC1CCN(Cc2nc3c(c(=O)n(C)c(=O)n3C)n2CCN2CCOCC2)CC1	x	-0.93	x	x	x	x
